# Screens deposited in PubChem BioAssay by several laboratories.
# Furin inh: blocks human furin protease activity. P09958. purified furin, fluorogenic substrate cleavage. inhibition, % at 20 µM or 30 µM. actives 0.061% (n = 220,000); in the data active = inhibition above about 25%
# Target sequence (P09958 108-714 limits assumed): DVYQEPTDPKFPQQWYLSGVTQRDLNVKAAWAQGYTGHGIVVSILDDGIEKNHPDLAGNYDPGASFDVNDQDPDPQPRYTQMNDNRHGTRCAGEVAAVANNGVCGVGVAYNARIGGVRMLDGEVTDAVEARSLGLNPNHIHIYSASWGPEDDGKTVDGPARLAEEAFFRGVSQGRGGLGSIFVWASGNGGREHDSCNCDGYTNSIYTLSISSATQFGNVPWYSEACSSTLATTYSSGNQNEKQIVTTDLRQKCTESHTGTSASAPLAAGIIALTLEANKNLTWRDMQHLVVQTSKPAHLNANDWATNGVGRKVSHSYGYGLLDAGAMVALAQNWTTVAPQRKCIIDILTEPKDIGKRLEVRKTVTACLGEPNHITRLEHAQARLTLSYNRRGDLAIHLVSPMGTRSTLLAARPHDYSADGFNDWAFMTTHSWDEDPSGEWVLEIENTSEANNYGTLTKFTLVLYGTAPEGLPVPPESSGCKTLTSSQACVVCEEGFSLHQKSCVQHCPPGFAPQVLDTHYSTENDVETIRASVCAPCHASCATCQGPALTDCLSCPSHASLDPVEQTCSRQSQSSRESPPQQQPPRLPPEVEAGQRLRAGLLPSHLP
# EP2 antag: EP2 receptor (human) inhibition | P43116 | C6 glioma cells expressing human EP2, cAMP TR-FRET; cells stimulated with saturating PGE2 | inhibition, % at 25 µM | actives 0.52% (n = 260,000);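 active = percent inhibition above 40 after rounding to a whole number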;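 also: rat C6 glioma host cells with rolipram phosphodiesterase inhibitor present; the protocol text gives 20 µM as final concentration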
# HSV replic up: HSV replication enhancement; HSV replication augmentation in cells, fold increase; maximum fold increase; actives 0.005% (n = 220,000); in the data active = maximum fold increase above about 1.5; tested in PC3 cells
# Pf gametocyte: P. falciparum stage V gametocyte viability inhibition | P. falciparum stage V gametocytes, ATP luminescence, 24 h | inhibition, % at 10.9 µM | actives 0.065% (n = 150,000) | AID 743093;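 active = inhibition above the mean plus 3 SD of compounds within the control limits, set per campaign, cut at about 38% in these data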
# EP2 mod: modulators of human EP2 prostaglandin E2 receptor; induction, % at 25 µM; P43116; actives 0.83% (n = 260,000); AID 940; EP2-expressing cells, cAMP HTRF FRET, PGE2 co-stimulation;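 active = compounds whose cAMP rise, as percent of the full-agonist control response, exceeds 60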;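 also: rat C6 glioma line stably carrying human EP2 under a CMV promoter; the protocol text gives 20 µM as final concentration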
# EP2 cAMP induct: human EP2 receptor cAMP induction, negative in counter-screens | shares compounds with EP2 mod | AID 1080 | C6 glioma EP2 cells, cAMP HTRF induction; plus low (about EC15) PGE2 agonist | actives 47% (n = 1,300) | calls only at 20 µM (by protocol);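 active = cAMP induction above 50% in the main assay while under 30% in all four parallel counter assays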;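 also: rat C6 glioma cells stably expressing human EP2 receptor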
# A number is an active result; – = inactive; · = no result shown; + = active, no number. A selection: hits, their analogues and other compounds. The true share with any hit is near 1.4%.
SMILES,Furin inh,EP2 antag,HSV replic up,Pf gametocyte,EP2 mod,EP2 cAMP induct
Cc1cccc(-n2c(CCc3ccccc3)nnc2SCC(=O)c2ccccc2)c1,–,–,–,–,64,–
Cc1ccc2c(c1)nnn2C1CCN(CC(=O)NCCc2ccccc2)CC1,–,–,–,–,–,·
CC1CN(C(=O)c2ccccc2Nc2ccc(SC(F)F)cc2)CC(C)O1 (centres undefined),–,–,–,·,–,·
CCOc1ccc(C2=CS/C(=C(\C#N)c3nnc4n3CCCCC4)N2CC)cc1,–,–,–,·,–,·
CC(=O)N1N=C2/C(=C/c3ccccc3)CCCC2C1c1ccccc1 (centres undefined),–,–,–,–,70,–
CC1=CC(C)(C)N(C(=O)Nc2ccccc2)c2ccccc21,–,–,·,–,–,·
CCC(C)N1CC(O)=C(c2nc3ccccc3[nH]2)C1=N (centres undefined),–,·,–,–,–,·
CCCS(=O)(=O)N1CCN(C(=O)COc2ccc(OC)cc2)CC1,–,–,–,–,–,·
CC1CCN(c2nc3c(c(=O)[nH]c(=O)n3C)n2CC(C)CSc2nnnn2-c2ccccc2)CC1 (centres undefined),–,–,–,–,68.0,–
O=C(Nc1ccccc1Cl)N1CCSc2ccccc21,–,–,–,·,77,+
COc1ccc(C(=O)Nc2cc(C)nn2-c2nc3ccccc3[nH]2)c(OC)c1,–,–,–,–,70,+
O=C(Nc1cccc(Cl)c1)Nc1cc(S(=O)(=O)N2CCCCC2)ccc1Cl,–,–,–,–,–,·
CC(C)(C)n1nnnc1C(c1cccs1)N(Cc1ccccc1)Cc1ccco1 (centres undefined),–,–,–,·,–,·
Cc1cccc(C(=O)c2cnc3ccccc3c2-c2ccccc2)c1,–,–,–,·,90.0,+
Cc1cc(SCC(=O)Nc2ncc(Cl)cc2Cl)nc2ccccc12,–,–,–,·,–,·
Cc1ccc(C(=O)OCC(=O)Nc2ccccc2Sc2ccccc2)cc1C,–,–,–,–,68.5,+
O=C(CSc1nnc(-c2ccc(Cl)cc2)n1Cc1ccco1)c1cccs1,–,–,–,·,70.1,+
COc1ccc(C(=O)O)cc1NC(=S)NC(=O)c1ccc(-c2ccc(Cl)cc2)o1,–,–,–,–,95,+
Cc1ccccc1OCC(O)CN1CCN(C)CC1 (centres undefined),–,–,–,–,–,·
Cn1c(SCC(N)=O)nc2sc3c(c2c1=O)CCCC3,·,–,·,·,–,·
CCOC(=O)c1c(NC(=O)Cn2nnc3ccccc32)sc2c1CCC(C)C2 (centres undefined),–,–,–,–,–,–
CN(c1ccccc1)c1nc(N2CCCC2)nc(-n2ccnc2)n1,–,–,–,·,82,+
C/C(CCc1oc2ccc(Cl)cc2c1-c1ccc(C)o1)=N\O,–,–,–,·,65.0,+
O=C(Nc1ccccc1N1CCN(c2ccccc2)CC1)C12CC3CC(CC(C3)C1)C2,–,–,–,–,68,–
O=C1CCCN2N=C(SCC(=O)N3CCCCC3)SC2=N1,–,–,–,–,–,·
SMILES,Furin inh,EP2 antag,HSV replic up,Pf gametocyte,EP2 mod,EP2 cAMP induct
CCOC(=O)c1c(NC(=O)COC(=O)Cn2cnc3ccccc32)sc2c1CCC(C)C2 (centres undefined),–,–,–,–,62,–
C[C@H](CN(C)C)C(=O)c1ccccc1C(=O)O,·,–,·,·,–,–
c1ccc2c(c1)OCC(c1csc3ncnc(N4CCOCC4)c13)O2 (centres undefined),–,–,–,·,–,·
O=C(COc1ccc(S(=O)(=O)N2CCCCC2)cc1)N1CCCCCC1,–,–,–,–,–,·
CC(=O)Nc1ccc(C2=NN(c3ccccc3)C(c3cccs3)C2)cc1 (centres undefined),–,–,–,–,75.8,–
CN(C)C(=O)CSc1nc(-c2ccccc2)nc2c1CCCC2,–,–,–,·,–,·
O=[N+]([O-])c1ccc2c(c1)nnn2-c1ccccc1,·,·,·,–,·,·
COc1cccc(C(O)c2cnc(C(C)C)n2C)c1OC (centres undefined),–,–,–,–,–,·
CCCn1c(C)nc2c(c1=O)c1nc3ccccc3nc1n2CCC1=CCCCC1,–,–,–,–,72.0,–
CC(=O)Nc1ccc(N2C(C(C)=O)=NN(c3ccccc3)C2c2cccs2)cc1 (centres undefined),–,–,–,·,–,·
CCCS(=O)(=O)N1CCCC(C(=O)NCCN2CCC(Cc3ccccc3)CC2)C1 (centres undefined),–,–,–,·,–,·
Cc1c(Br)c([N+](=O)[O-])nn1CC(=O)NCCc1c[nH]c2ccccc12,–,–,–,–,–,·
O=C(Cn1nc(-c2ccccc2)nc1-c1ccccc1)OC1CCCCC1,–,–,–,–,–,·
COc1cc(OC)c2c(OC)c(-c3ccc4c(c3)OCO4)c(=O)oc2c1,·,–,·,·,62.2,–
CCOC(=O)c1c(NC(=O)COC(=O)Cn2c(C)nc3ccccc32)sc2c1CCCC2,–,–,–,·,–,+
O=C1N(c2ccccc2)C2CS(=O)(=O)CC2N1c1ccc(Br)cc1 (centres undefined),–,–,–,·,–,·
COc1cccc(OC)c1C(=O)Nc1cc(C)nn1-c1nc2ccccc2[nH]1,–,–,–,–,–,·
O=C(Cc1ccccc1)Nc1ccccc1N1CCN(c2ccccc2)CC1,–,–,–,–,72,+
CC(C)Oc1cccc(C(=O)NC(=S)Nc2cccc(NC(=O)c3ccccc3Cl)c2)c1,–,–,–,·,–,·
Cc1ccc(OCc2nnc(SCC(=O)c3ccccc3)n2-c2ccccc2)cc1,–,–,–,–,–,·
O=C(CNCc1ccccc1Cl)Nc1ccccc1N1CCCCC1,–,–,–,–,75,+
Cc1nn(Cc2cccc(C(=O)O)c2)c(C)c1[N+](=O)[O-],–,–,–,–,–,·
COc1ccccc1C(CC(=O)c1ccccc1)CC(=O)c1ccccc1,–,–,–,–,67.1,+
CCSc1cc(N2CCOCC2)nc(-c2ccccc2)n1,–,–,–,–,65,+
CC(C)(C)C(=O)/C=C(\N)c1ccncc1,–,–,–,–,–,·
SMILES,Furin inh,EP2 antag,HSV replic up,Pf gametocyte,EP2 mod,EP2 cAMP induct
O=S(=O)(O)c1nc2ccccc2n1CCOc1ccccc1,–,–,–,–,–,·
CN(C)CCCNC(=S)N1CCC(C(=O)c2ccc(Cl)cc2)CC1,·,–,·,·,–,·
CCOc1ccc(C(C)=O)cc1CC(C(N)=O)C(N)=O,–,·,·,·,69,–
CCC(C)c1ccc(OCC(=O)Nc2ccc(Cl)cn2)cc1 (centres undefined),–,–,–,–,–,·
CCOc1ccccc1C(=O)Nc1ccccc1-c1ccccc1,–,–,–,–,78,+
COc1ccc(N2CC(C(=O)OCC(=O)Nc3ccc(C)cc3C)CC2=O)cc1 (centres undefined),·,–,·,·,–,·
Cc1nn(C)c(C(=O)Nc2ccc(Cl)c([N+](=O)[O-])c2)c1Cl,–,–,–,–,–,·
CCn1c2c(c3cc(OCC(C)C)ccc31)CCCC2=O,–,–,–,–,74,+
COc1ccc2c(C)cc(SCC(=O)Nc3ncc(Cl)cc3Cl)nc2c1,–,–,–,–,68,–
